High-throughput results as filed in PubChem.
NLRP3 yeast inh: inhibitors of NALP3 inflammasome in yeast. Yeast reconstituted NLRP3/ASC/caspase-1, beta-gal luminescence, 24 h. inhibition, % at 10 µM. actives 0.39% (n = 330,000). AID 2825;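 active = inhibition of 50% or more; inactive = inhibition below 50%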;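 note: plate controls were induced DMSO wells for no effect and uninduced yeast grown without galactose for full effect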
SKKanGAS inh: SKKanGAS growth inhibition; S. pyogenes SKKanGAS, kanamycin growth, BacTiter-Glo, 6 h; inhibition, % at 7.5 µM; actives 1.3% (n = 300,000); AID 1662;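 active = mean replicate score, as percent of positive control median, at least 50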;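 note: strain carries kanamycin resistance gene driven by streptokinase promoter and grows in 40 µg/ml kanamycin; loss of luminescence reflects streptokinase promoter inhibition or plain growth inhibition; 0% = median of DMSO wells and 100% = positive control at its reference dose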
tim10-1 inh: inhibits growth of tim10-1 mutant yeast. S. cerevisiae tim10-1 ts strain growth, BacTiter-Glo, 24 h. inhibition, % at 20 µM. actives 2.2% (n = 330,000);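 active = inhibition of at least 40%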;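 note: mutant grown at 25 °C; 0% = DMSO wells with yeast and 100% = wells holding no yeast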
NALP1 yeast inh: blocks the NALP1 inflammasome reconstituted in yeast. S. cerevisiae NALP1/ASC/caspase-1 growth, X-gal OD620, 72 h. inhibition, % at 10 µM. actives 0.61% (n = 280,000); in the data active = inhibition mostly above about 24%, no sharp cut-off; inactive = mostly below about 32%
TIM10 inh: growth inhibitors of TIM10 yeast strain; inhibition, % at 10 µM; actives 1.4% (n = 330,000); S. cerevisiae TIM10 strain growth, BacTiter-Glo luminescence, 24 h;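 active = inhibition of 40% or more at the single tested concentration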;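 note: wild-type TIM10 isogenic control strain grown at permissive 25 °C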
tim23-1 inh: tim23-1 yeast growth inhibition; AID 463212; S. cerevisiae tim23-1 growth, BacTiter-Glo luminescence, 24 h; inhibition, % at 20 µM; actives 1.3% (n = 330,000);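 active = growth inhibition of the mutant yeast at or above 50%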;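 note: temperature-sensitive mutant grown at 25 °C; plate controls were DMSO-treated mutant yeast for no effect and medium wells lacking yeast for full effect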
Active calls of the source: *; ? = inconclusive; . = no result given. Hits are enriched below; roughly 4.9% of the tested compounds scored in any of these assays.

SMILES	NLRP3 yeast inh	SKKanGAS inh	tim10-1 inh	NALP1 yeast inh	TIM10 inh	tim23-1 inh
Cn1cnc([N+](=O)[O-])c1S(=O)(=O)c1ccc(Cl)cc1	.	7.1	.	79.7*	.	.
CC(C)NC(=O)NC(=O)CSc1nnc(COc2ccccc2F)n1C(C)C1CC2CCC1C2 (stereo unspecified)	7.4	50.8*	33.7	15.4	28.5	36.1
Cc1onc(-c2ccccc2)c1C(=O)NC(=S)NNC(=O)c1ccco1	14.8	77.7*	18.4	2.8	6.4	-2.6
O=C(Cn1cnc2ccccc2c1=O)c1ccc2ccccc2c1	37.3	-4.1	-1.3	16.4	7.7	-4.9
Cc1ccc(OCCCCN(C)Cc2ccccc2)c(Br)c1	20.0	0.8	-23.9	51.3*	-46.9	28.2
COc1ccccc1/C=C/C(=O)OC(C)CN1CCCCC1 (stereo unspecified)	16.2	-1.5	-19.4	3.1	0.5	0.5
CC(=O)Nc1ccc(Nc2cc(C(C)C)nc3c(-c4ccccc4)c(C)nn23)cc1	20.0	87.7*	33.2	17.9	24.2	45.2
Cc1ccccc1SCCNC(=O)CCc1ccccc1	24.4	10.3	8.4	4.8	12.3	27.5
COc1ccc(Cl)cc1/C=C(\C#N)C(N)=O	27.7	-1.3	3.4	0.1	21.0	37.6
Cc1ccc(CN2C(=O)CCSc3ccc(Cl)cc32)cc1	11.1	19.9	32.2	35.5*	13.6	18.9
C[C@@H](C(=O)NCc1ccccc1)N1C(=O)C2CC=CCC2C1=O (stereo partly specified)	7.8	-6.0	-1.1	36.4*	-5.5	-1.5
O=c1sc(Nc2ccccc2)nc2ccsc12	49.2	1.1	23.8	69.6*	20.4	49.4
S=c1[nH]nc(-c2cc(-c3ccccc3)n[nH]2)n1/N=C/c1ccc(Cl)cc1	20.5	56.1*	3.5	12.4	0.9	1.7
O=C(Nc1ccc(F)cc1)Nc1cc(OCC(F)(F)F)cc(OCC(F)(F)F)c1	6.3	77.9*	10.0	22.5	24.5	15.1
CC(C)CNC(=O)CSc1n[nH]c(=O)n1CCc1ccccc1	17.2	-3.6	9.3	17.2	-6.2	-8.8
Cc1cc(C(F)F)n2nc(C(=O)Nc3ccc(F)cc3F)nc2n1	3.1	4.5	-8.3	5.9	5.2	8.2
CC(C)C1Nc2c(O)cc(Cl)c([N+](=O)[O-])c2C2C=CCC21 (stereo unspecified)	.	79.3*	.	-7.4	.	.
CCN(CC)c1nc(NN)nc(Nc2ccc(C)c(Cl)c2)n1	32.4	104.5*	36.6	.	32.5	31.7
FC(F)(F)c1cccc(NC(=S)N2CCCC2)c1	27.2	?	3.9	-6.2	0.9	6.9
Cc1ccc(CCNC(=O)c2cc(S(=O)(=O)N3CCCC3)cn2C)cc1	2.0	-4.3	-15.2	2.2	-14.7	-10.6
FC(F)(F)c1cccc(CNC2c3ccccc3-c3ccccc32)c1	10.4	74.9*	30.8	25.2	14.2	18.9
OCC#CCSc1nnc(-c2ccncc2)o1	-2.1	11.7	8.8	31.4*	7.6	-2.7
Cc1onc(-c2ccccc2)c1C(=O)NC1CCC(C)CC1 (stereo unspecified)	13.5	.	18.9	.	17.5	25.8
O=C(NC(=S)N1CCCCC1c1cccnc1)c1ccc(F)cc1 (stereo unspecified)	12.6	99.1*	34.4	-9.1	4.4	22.8
COc1ccccc1N(C)S(=O)(=O)c1ccc(C(=O)OCC(=O)N(C(C)C)C(C)C)cc1	6.9	1.7	32.8	25.8*	-5.1	22.7
SMILES	NLRP3 yeast inh	SKKanGAS inh	tim10-1 inh	NALP1 yeast inh	TIM10 inh	tim23-1 inh
CC(C)Cc1nnc(NC(=O)c2ccc(S(=O)(=O)N3CCCC3)cc2)s1	13.1	.	-11.8	.	-18.4	-5.1
Cc1cccc2sc(NNC(=O)c3ccc(S(=O)(=O)N4CC(C)CC(C)C4)cc3)nc12 (stereo unspecified)	-4.5	91.7*	9.2	22.7	-11.7	32.2
Cc1ccc(S(=O)(=O)Nc2ccc(C(=O)N3CCN(c4ccccc4O)CC3)cc2)cc1[N+](=O)[O-]	2.1	25.6	5.9	.	3.1	15.0
CC(C)CN(C(=O)COC(=O)CCCc1c[nH]c2ccccc12)c1c(N)n(Cc2ccccc2)c(=O)[nH]c1=O	10.7	0.3	-10.0	14.6	4.3	-7.5
CCC(C)(C)NC(=O)Cc1ccccc1OC	12.0	3.1	14.0	41.1*	1.2	1.3
CC1CCN(C(=O)COc2ccc3ccccc3c2Br)CC1	25.6	9.3	6.1	8.0	-28.0	42.2
Cc1cccc(C)c1OCC(=O)Nc1cccc(S(=O)(=O)N2CCCC2)c1	-12.5	0.9	38.7	.	28.5	39.3
COc1ccc(Cc2[nH]n3c(=O)c(Cl)c(C)nc3c2-c2ccccc2)cc1	6.5	122.1*	-12.3	28.7	-4.0	7.3
Cc1cc(C)n(-c2ncnc3sc4c(c23)CC(C)CC4)n1 (stereo unspecified)	3.8	-3.3	13.0	-4.2	20.8	34.3
COc1ccccc1NC(=O)Nc1nc(CC(=O)N2CCN(c3ccccc3OC)CC2)cs1	9.5	58.9*	9.5	.	5.3	18.6
COc1cccc(/C=C(/C#N)c2ccc(F)cc2)c1OCc1cccc(C(=O)O)c1	10.3	22.9	20.6	19.4	23.3	15.6
CC(=O)Nc1ccc(S(=O)(=O)NCCOc2ccc(Cl)cc2C)cc1	1.6	-7.4	6.7	5.3	13.4	14.9
CCOC(=O)N1CCC(NC(=O)CCN2C(=O)C3C4C=CC(C4)C3C2=O)CC1 (stereo unspecified)	5.8	.	8.6	-18.1	0.0	19.8
CC1CCCN(C(=O)COC(=O)Cc2c(F)cccc2Cl)C1 (stereo unspecified)	8.7	-2.0	22.1	11.5	-2.8	27.8
CC1CC(C)CN(Cc2nc(N)nc(Nc3ccc4ccccc4c3)n2)C1 (stereo unspecified)	7.9	51.8*	17.5	18.0	5.8	9.0
CN1C(=O)/C(=C/c2ccccc2Cl)Sc2ccc(C(=O)NCc3cccnc3)cc21	26.9	71.4*	-6.4	3.8	-6.8	8.8
Cc1ccc(OCc2cc(C(=O)NCc3ccc(OC(F)(F)F)cc3)no2)cn1	6.7	-2.9	2.3	9.6	-14.2	12.0
Cc1ccc(C)c(-c2nnc(NC(=O)c3ccc([N+](=O)[O-])o3)o2)c1	17.9	79.8*	6.1	.	-9.8	15.7
CN(C(=O)CSc1nc(C2CC2)n(-c2ccccc2)n1)C1CCS(=O)(=O)C1 (stereo unspecified)	8.5	.	-12.3	.	2.7	-1.2
CCOc1ccc(Nc2nc3ccccc3n3nnnc23)cc1	31.7	4.6	-10.6	42.1*	-3.6	-12.1
Cc1cc(C(=O)COc2ccc(C#N)cc2)c(C)n1CC1CCCO1 (stereo unspecified)	21.0	.	10.4	.	-10.0	11.0
O=C(Nc1ccc(F)cc1)c1cc2cc(Cl)ccc2[nH]1	2.8	-1.8	-4.3	17.8	-32.5	-13.0
CCN(CC)C(=S)NC(=O)c1ccc(Cl)cc1Cl	14.7	2.4	20.5	3.9	1.6	37.9
